# Screen size: about 360,000 compounds; about 25,000 (6.9%) were called active. About 9% were inconclusive and are not listed. The sample holds actives, similar compounds and a random draw of the others, so the mix is not that of the screen. Unmarked numbers belong to inactive results. Calls come from the whole dose curve; as a rule, active = well fitted inhibition curve with a large enough effect; inconclusive = small, poorly fitted or top-dose-only effect; inactive = flat fitted curve, though single readings scatter.
# Target: Luciferin 4-monooxygenase (Photinus pyralis) (UniProt P08659)
# Assay: qHTS profiling assay for firefly luciferase inhibitor/activator using purifed enzyme and Km concentrations of substrates (counterscreen for miR-21 project); note: nearly all actives have a fitted effect of over 55% in size;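 for activity change, negative = inhibition: plate controls were vehicle for no effect and reference inhibitor for full effect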
# Conditions: purified FLuc, luminescence inhibition; series mostly up to 57.5 µM; activity change, negative = inhibition: at the top concentration
# Method in brief: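 Purified P. pyralis luciferase, 10 nM final, with Km-level 10 uM D-luciferin and 10 uM ATP in 50 mM Tris acetate pH 7.5, 10 mM Mg acetate, 0.01% Tween-20, 0.05% BSA; 6-point qHTS titration about 60 µM downward; luminescence read.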
# Potency is the fitted concentration of half-maximal effect.
# Luciferin 4-monooxygenase (Photinus pyralis), sequence (P08659 whole entry, looked up): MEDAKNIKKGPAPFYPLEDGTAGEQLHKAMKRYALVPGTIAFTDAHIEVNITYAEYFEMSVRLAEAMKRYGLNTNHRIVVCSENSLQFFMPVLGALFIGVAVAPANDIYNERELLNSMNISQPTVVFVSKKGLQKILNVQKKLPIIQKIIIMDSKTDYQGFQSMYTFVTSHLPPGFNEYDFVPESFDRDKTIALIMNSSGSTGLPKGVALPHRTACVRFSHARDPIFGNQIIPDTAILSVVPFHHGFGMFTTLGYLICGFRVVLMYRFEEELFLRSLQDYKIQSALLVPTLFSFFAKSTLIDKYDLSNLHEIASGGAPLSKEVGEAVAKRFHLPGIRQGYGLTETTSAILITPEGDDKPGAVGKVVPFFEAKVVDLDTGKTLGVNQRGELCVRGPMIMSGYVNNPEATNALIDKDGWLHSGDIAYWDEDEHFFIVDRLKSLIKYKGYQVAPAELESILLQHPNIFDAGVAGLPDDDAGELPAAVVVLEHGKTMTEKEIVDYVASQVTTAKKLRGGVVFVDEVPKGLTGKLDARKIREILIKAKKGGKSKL
Compound,Potency,"activity change, negative = inhibition [%]"
COc1cccc(C(=O)NC(=O)Nc2ccc(-c3cc(C(F)(F)F)nn3-c3ccccc3)cc2)c1,–,-3.37
Cc1cc(OCC(=O)NCC2(N(C)C)CCCCC2)cc(C)c1Cl,–,-0.865
COc1ccc(N2CCN(Cc3nc4c(c(=O)[nH]c(=O)n4C)n3Cc3ccc(Cl)cc3)CC2)cc1,–,-1.19
COc1ccc(N2CCN(c3nc(-c4ccccc4F)nc4ccccc34)CC2)cc1,–,6.38
O=C(OCC(O)C(O)COC(=O)c1ccccc1)c1ccccc1 (configuration not stated),–,1.74
COc1ccc(CNC(=O)CC2Oc3ccc(C)cc3NC2=O)cc1 (configuration not stated),–,-0.891
CC1CCc2noc(NC(=O)c3ccc([N+](=O)[O-])cc3)c2C1 (configuration not stated),–,-12
CCOc1ccc(NC(=O)COC(=O)C2CCC(=O)N2)c([N+](=O)[O-])c1 (configuration not stated),–,-10.7
COc1ccc(-c2cc(NCc3ccc(F)cc3)n3cnnc3n2)cc1,–,-7.12
CCN(CC)C(=O)CSc1nc2ccsc2c(=O)n1Cc1ccccc1Cl,–,-8.76
O=C1NC(c2ccc(-c3ccccc3[N+](=O)[O-])o2)C(C(=O)c2ccc(Cl)cc2)C(O)(C(F)(F)F)N1 (configuration not stated),–,3.67
Fc1cc(F)c2nc(Nc3nc4c(F)cccc4s3)sc2c1,4.78 µM (active),–
Cc1ccc(C(=O)/C=C/c2c(C)nn(-c3ccccc3)c2Cl)cc1,6.01 µM (active),–
CCC(Sc1nnc(-c2ccc(OC)cc2)c(-c2ccc(OC)cc2)n1)C(=O)NC1CCCCC1 (configuration not stated),–,-1.88
CCc1c(C)nc2cc(-c3cccs3)[nH]n2c1=O,16.9 µM (active),–
COc1ccc(CCNC(=O)c2nn(C)c3c2CSc2ccccc2-3)cc1OC,–,-17.3
O=C(CCCn1c(=O)c2cccn2c2cccnc21)NCc1ccc(F)cc1,–,7.61
CC(C)CNC(=O)C(=O)Nc1ccc(N(C)C)cc1,10.7 µM (active),–
CN(C)c1nc(NN)nc(Nc2ccc(F)cc2)n1,–,2.45
COc1ccc(CNC(=O)C2CCN(C(=O)c3ccccc3)CC2)cc1,–,3.37
O=C(CN1C(=O)CSc2ncccc21)N1CCOCC1,–,-0.277
COc1ccc(Cn2ccn(CC(=O)Nc3cc(C)ccc3C)c(=O)c2=O)cc1,–,0.418
COc1ccc(S(=O)(=O)N2CCN(C(C)C(=O)Nc3ccc(C(C)C)cc3)CC2)cc1 (configuration not stated),–,-15.9
CCCOC(=O)c1ccc(N2C(=O)c3ccccc3C2=O)cc1,–,-13

Compound,Potency,"activity change, negative = inhibition [%]"
Cc1nnsc1C(=O)N/N=C/c1ccccc1Cl,–,-0.786
Cc1ccc(S(=O)(=O)N2CCC(C(=O)OCC(=O)N(C)c3ccccc3)CC2)cc1C,–,9.29
O=C(O)COc1ccc(-c2nccc(-c3cccs3)n2)cc1,1.51 µM (active),–
COc1ccc(/C=C(\C#N)c2c[nH]c3ccccc23)cc1,19 µM (active),–
O=C1C=C(c2cc(C(F)(F)F)cc(C(F)(F)F)c2)C[C@@H](c2ccc3c(c2)OCO3)C1,–,2.27
CCn1c(Cc2ccc(OC)cc2)nnc1SCC(=O)Nc1ccc(N2CCOCC2)cc1,23.9 µM (active),–
COc1cccc2cc(C(=O)N3CCN(C(=O)c4ccccc4)CC3)c(=O)oc12,–,1.94
O=C(OCc1ccc([N+](=O)[O-])cc1)c1ccccn1,–,-0.663
COC(=O)C1CCN(C(=O)c2cc(=O)[nH]c3ccccc23)CC1,–,-3.07
COc1cccc(NC(=O)C2CCN(c3cc(C)nc4c(-c5ccc(Cl)cc5)c(C)nn34)CC2)c1,–,-6.24
CN(C(=O)COC(=O)CCCc1c[nH]c2ccccc12)c1c(N)n(Cc2ccccc2)c(=O)[nH]c1=O,–,4.71
CC(=O)Nc1ccc(NC(=O)c2cc3sccc3n2Cc2ccc(F)cc2)cc1,–,-7.58
Cc1nc2sccn2c(=O)c1S(=O)(=O)NCCc1ccccc1,–,5.93
Cc1[nH]c(=O)c(C(=O)/C=C/c2ccccc2)c2c1CCCC2,–,1.36
O=C(Nc1ccccc1-c1ccccc1)c1cccs1,–,5.07
Cc1cc(F)ccc1NS(=O)(=O)c1ccc(-n2cccn2)cc1,–,-17.4
CN(C)c1ccc(S(=O)(=O)NCC(=O)NCC2CCCCC2)cc1[N+](=O)[O-],–,-1.38
COc1ccc(NC(=O)CSc2nc3ccccc3n2CC(=O)N2CCCCC2C)cc1 (configuration not stated),–,-2.28
COc1ccc(S(=O)(=O)N2CCN(C(=O)NC3CCCCC3)CC2)cc1,–,1.01
CCCCn1c(N)c(N(CCC(C)C)C(=O)COC(=O)c2ccc(CC)cc2)c(=O)[nH]c1=O,–,-0.0866
CCCn1nc(NS(=O)(=O)c2ccccc2)c2cc3cc(C)ccc3nc21,16.9 µM (active),–
COc1ccc(-c2nc3sc(CCNS(=O)(=O)c4ccc(F)c(C)c4)c(C)n3n2)cc1,–,-19
CCOc1ccc(NC(=O)c2cccc3c2C(=O)N(CC2CCCO2)C3)cc1 (configuration not stated),8.49 µM (active),–
CC(=O)c1sc(NC(=O)c2ccc(C)cc2)nc1C,1.9 µM (active),–

Compound,Potency,"activity change, negative = inhibition [%]"
CN(c1ccccc1)S(=O)(=O)c1ccc(Cl)c(C(=O)NCCc2c[nH]c3ccccc23)c1,–,1.57
CCOc1ccc(CNC(=O)c2cccc(Nc3nc4ccccc4n4nnnc34)c2)cc1OC,–,0.0001
C=CCn1c(SCc2c(C(=O)OC)sc(N)c2C(=O)OC)nnc1-c1ccc(Cl)cc1,–,0.526
COc1ccc(CNc2nc(-c3ccc(Cl)cc3)cc(C(F)(F)F)n2)cc1,–,-3.26
CC1CCN(C(=O)c2ccc3c(=O)n4c(nc3c2)CCCCC4)CC1,–,2.48
Cc1ccc(CNC(=O)c2c(O)nc3c(C)cccn3c2=O)cc1,–,-7.24
c1ccc(-c2csc(N3CCc4ccccc4C3)n2)cc1,12 µM (active),–
C(=N/Nc1cc(N2CCOCC2)nc(N2CCOCC2)n1)/c1ccccc1,–,-3.51
COc1ccc(C(=O)NCC(=O)N/N=C/c2cccnc2)cc1,–,2.39
CCC1CCCCN1C(=S)Nc1ccc(SC(F)F)cc1 (configuration not stated),12 µM (active),–
Cc1cccc(N2CCN(C(=O)CCn3c(=O)c4cccn4c4cccnc43)CC2C)c1 (configuration not stated),–,1.02
O=C(O)COCC(=O)NCc1csc2ccc(Cl)cc12,–,1.62
Cc1ccc(NC(=O)CCNC(=O)c2ccc([N+](=O)[O-])cc2)cc1S(=O)(=O)N1CCOCC1,–,4.27
COc1cc(NS(=O)(=O)c2cccs2)cc(OC)c1,–,-3.17
COc1ccc(/C=N/Nc2ncnc3sc4c(c23)CCCC4)cc1O,1.69 µM (active),–
CCCc1nnc(NC(=O)c2cccs2)s1,16.9 µM (active),–
CN(Cc1cnccn1)C(=O)c1cc(COc2cccc(C(F)(F)F)c2)on1,–,-18.1
COC(=O)c1ccccc1NC(=O)c1cc(-c2ccccc2O)no1,–,-15.2
CCOC(=O)c1ccc(Nc2cc(C)nc3nc(C)nn23)cc1,–,4.41
Cc1ccccc1CNC(=O)c1cccc(NC(=O)c2nsc3ccccc23)c1,5.36 µM (active),–
Cc1cccc(-n2c(SCC(N)=O)nc3c(oc4ccccc43)c2=O)c1,–,1.16
CCC1C/C(=C/c2cccs2)C(=O)/C(=C/c2cccs2)C1 (configuration not stated),–,-0.238
O=C(c1ccc(CSc2ccccc2)cc1)N1CCCCCC1,23.9 µM (active),–
CC(C)C(=O)Nc1c(O)c2ccccc2[nH]c1=O,–,-1.52

# Source: PubChem BioAssay AID588342 (National Center for Advancing Translational Sciences (NCATS), 2011)
